# Source: PubChem
# BoNT A protease: BoNT A light chain protease inhibition; 360,000 compounds, 0.17% hits; inhibition, % at 10 µM; multiplex microsphere protease substrate cleavage, flow cytometry; further: plate controls were buffer without enzyme for full effect and enzyme alone for no effect
# BoNT-F LC inh: blocks Botulinum neurotoxin F light chain protease; Multiplex microsphere protease cleavage assay, flow cytometry; inhibition, % at 10 µM; 360,000 compounds, 0.22% hits; AID 588497; in the data active means inhibition above about 35%, passing the limit was not always enough; inconclusive means no clear call, values can overlap the other calls; further: plate controls were buffer without enzyme for full effect and enzyme alone for no effect
# SSB-PriA inh: K. pneumoniae PriA-SSBct interaction inhibition; AlphaScreen SSBct-PriA binding, biotinylated peptide; inhibition, % at 33 µM; 430,000 compounds, 0.6% hits; AID 1272365; in the data active means inhibition mostly above about 37%, no sharp cut-off; inactive means mostly below about 20%;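 further: plate controls were negative control peptide for no effect and reference peptide for full effect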
# Bead autofluor: compound fluorescence in toxin protease inhibitor counterscreen | 360,000 compounds, 3.1% hits | fluorescence intensity (no concentration beside the values) | compound autofluorescence counterscreen, microsphere flow cytometry; hits give high values; in the data active means fluorescence intensity above about 16000; inconclusive means no clear call, values can overlap the other calls
# Anthrax LF prot: anthrax lethal factor protease inhibition; inhibition, % at 10 µM; P15917; AID 588501; 360,000 compounds, 0.12% hits; multiplex microsphere protease cleavage assay, LF; further: plate controls were buffer without enzyme for full effect and enzyme alone for no effect
# Target sequence (P15917 whole entry, looked up): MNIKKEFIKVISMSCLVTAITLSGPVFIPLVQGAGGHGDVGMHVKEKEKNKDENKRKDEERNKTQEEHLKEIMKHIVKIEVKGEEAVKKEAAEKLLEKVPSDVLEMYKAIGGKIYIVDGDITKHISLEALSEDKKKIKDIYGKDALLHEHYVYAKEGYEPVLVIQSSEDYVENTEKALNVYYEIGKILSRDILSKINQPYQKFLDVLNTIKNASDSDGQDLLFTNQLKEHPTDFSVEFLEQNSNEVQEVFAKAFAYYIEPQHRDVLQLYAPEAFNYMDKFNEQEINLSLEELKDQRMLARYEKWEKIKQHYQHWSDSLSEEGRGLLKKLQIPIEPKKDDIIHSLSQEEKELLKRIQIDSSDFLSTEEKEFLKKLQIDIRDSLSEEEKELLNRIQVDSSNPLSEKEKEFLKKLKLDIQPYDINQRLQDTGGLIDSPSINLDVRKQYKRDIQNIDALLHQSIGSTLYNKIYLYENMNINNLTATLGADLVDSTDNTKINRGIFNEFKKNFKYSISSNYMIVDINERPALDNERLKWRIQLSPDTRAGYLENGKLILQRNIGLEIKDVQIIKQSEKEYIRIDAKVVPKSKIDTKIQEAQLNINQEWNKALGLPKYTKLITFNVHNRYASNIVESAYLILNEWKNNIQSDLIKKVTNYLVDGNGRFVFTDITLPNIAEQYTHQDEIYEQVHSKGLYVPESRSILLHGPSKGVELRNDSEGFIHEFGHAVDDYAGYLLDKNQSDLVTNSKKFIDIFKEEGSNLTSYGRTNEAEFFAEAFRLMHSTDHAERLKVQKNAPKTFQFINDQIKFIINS
# BoNT-A LC CP1: blocks botulinum neurotoxin A light chain protease; multiplex microsphere protease assay, flow cytometry; 720 compounds, 3% hits; inhibition, % at 10 µM; shares compounds with BoNT-F LC inh; AID 602139; in the data active means inhibition above about 32%
# BoNTF LC inh 1: inhibitors of Botulinum neurotoxin F light chain protease; shares compounds with BoNT-F LC inh; multiplex microsphere protease cleavage assay, flow cytometry; inhibition, % at 10 µM; 720 tested, under 10 active; call rule not given here
# Anthrax LF CP1: inhibitors of Bacillus anthracis lethal factor protease; 720 tested, under 10 active; inhibition, % at 10 µM; multiplex microsphere protease cleavage assay, LF; AID 602142; shares compounds with BoNT-F LC inh; call rule not given here
# * = called active by the depositor; ? = inconclusive; . = not tested or not shown. Hits are enriched below; roughly 3.1% of the tested compounds scored in any of these assays. Unless noted, no stated cut-off is given here; in the data, active means inhibition above about 30%; inconclusive means no clear call, values can overlap the other calls; inactive means below that.
SMILES,BoNT A protease,BoNT-F LC inh,SSB-PriA inh,Bead autofluor,Anthrax LF prot,BoNT-A LC CP1,BoNTF LC inh 1,Anthrax LF CP1
CC1CCc2nc(NC(=O)Nc3ccc(Cl)cc3)sc2C1 (stereo unspecified),.,.,-3,.,.,.,.,.
COc1ccc(C(C#N)=Cc2ccccc2OC)cc1,-1,4,.,3851,-2,.,.,.
CCCC(=O)OCC(=O)Nc1ccc2[nH]c(=O)[nH]c2c1,0,1,-2,4226,-6,.,.,.
Cc1ccc(NC(=O)Cc2ccc(Cl)cc2)nc1,3,?,-9,?,47*,-2,-6,-1
Cc1ccc(C(=O)Nc2ccccc2C(=O)O)cc1S(=O)(=O)NCc1ccccc1,0,2,2,2595,-1,.,.,.
COCCCNC(=O)C(Cc1ccccc1)NS(=O)(=O)c1ccc2c(c1)c(=O)n(C)c(=O)n2C (stereo unspecified),6,52*,0,7854,-4,0,-6,-3
O=C(/C=C/c1ccc(F)cc1)c1ccc(Br)s1,.,.,1,.,.,.,.,.
O=C1c2cccnc2C(O)N1Cc1ccccc1 (stereo unspecified),-1,-13,-3,11731,-1,.,.,.
CCn1c2ccccc2c2nc3cc(OC)c(OC)cc3nc21,50*,32,-20,5340,23,23,4,9
Cc1ccn2cc(CCNS(=O)(=O)c3ccc(Cl)s3)nc2c1,.,.,8,.,.,.,.,.
CC(C)Oc1ccc(C(=O)CCN2CCOCC2)cc1,1,-8,3,4370,0,-1,-6,0
CC(C)c1cc(=O)[nH]c(-n2nc(-c3cccs3)cc2NC(=O)c2ccc(F)c(F)c2)n1,.,.,-8,.,.,.,.,.
CN(C)CCNC(=S)NC1CCCCC1,0,-2,4,5795,-2,.,.,.
CC1(C)Cc2nc3oc4c(=O)n(CC(=O)Nc5ccccc5)cnc4c3cc2CO1,0,-4,-7,2473,1,.,.,.
COc1ccc(CCNC(=O)NCc2ccc(C(=O)c3ccccc3)s2)cc1,.,.,-3,.,.,.,.,.
CC(C)Sc1cccc(-c2nnc(NC(=O)c3ccc([N+](=O)[O-])s3)o2)c1,.,.,-47,.,.,.,.,.
CCN1C(=O)Cc2cc(NS(=O)(=O)c3cccs3)ccc21,.,.,5,.,.,.,.,.
Cc1ccccc1CNC(=O)Cc1cccs1,1,0,-6,2431,-2,.,.,.
Nc1nnc(SCc2cccc3ccccc23)s1,.,.,4,.,.,.,.,.
O=C(c1cccs1)c1ccc(-c2cccs2)s1,33*,11,-58,3150,35*,23,0,20
CCC(=O)N1CCc2cc(-c3csc(NC(=O)c4ccco4)n3)ccc21,-2,35*,7,3917,-10,2,5,-1
Cc1cc(C(=O)Nc2cc(C(C)(C)C)on2)c(C)o1,-1,?,-13,5818,100*,0,-1,-2
O=C(Nc1ccc(F)cc1)C1CCN(C(=O)NCc2ccccc2)CC1,2,19,-10,2927,33*,-1,-7,-3
CCN(CC)c1nc2cc(OC)ccc2cc1C#N,31*,23,-1,5562,19,3,2,-2
O=c1c(Cl)c2oc3ccccc3nc-2c2ccccc12,47*,6,20,6118,25,32*,8,23
SMILES,BoNT A protease,BoNT-F LC inh,SSB-PriA inh,Bead autofluor,Anthrax LF prot,BoNT-A LC CP1,BoNTF LC inh 1,Anthrax LF CP1
Fc1ccc(CNCCC2=CCCCC2)cc1,.,.,-14,.,.,.,.,.
COc1ccc(/C=C/C(=O)NC(C)c2ccccc2)c(OC)c1 (stereo unspecified),.,.,-2,.,.,.,.,.
O=C(Nc1cccnc1)c1cc(-n2cccn2)ccn1,.,.,-8,.,.,.,.,.
COc1cccc2cc(C(=O)Nc3ccc(Cl)cc3C(=O)c3ccccc3)oc12,.,.,19,.,.,.,.,.
CCOC(=O)c1ccc(NC(=O)CSc2ccc3nnc(-c4ccc(OC)cc4)n3n2)cc1,.,.,3,.,.,.,.,.
COc1ccc(C2CC(c3cccs3)=NN2c2nc(-c3ccccc3)cs2)cc1OC (stereo unspecified),19,2,3,4635,16,8,-2,9
CCCC(=O)NCc1ccc2c(c1)cc(C)n2C,17,-37,-23,4194,-3,3,-7,0
CCn1ccc(C(=O)Nc2ccc(C)cc2C(=O)c2ccccc2)n1,.,.,-1,.,.,.,.,.
CN(C)c1nc(Nc2ccc(F)cc2)nc(Oc2ccc(F)cc2)n1,57*,-254,2,1636,-90,-1,-4,-1
Cc1ccc2[nH]c(CNC(=O)C3CCCCC3)cc2c1,93*,-86,1,2959,3,-1,-10,-2
COc1ccccc1NS(=O)(=O)c1ccc2[nH]c(=O)[nH]c2c1,2,36*,-9,3623,-8,0,-4,0
Cc1cc(C)n(C(=O)COc2c(C)cccc2C)n1,2,47*,-7,4333,2,0,-2,-1
Fc1ccccc1CSc1nnc(-c2cccnc2)o1,0,4,-30,6879,0,.,.,.
Cc1occc1-c1nnc(SCC(=O)c2c[nH]c3ccccc23)n1C,54*,27,5,4371,45*,-1,-8,3
COc1ccc(CNC(=O)N[C@@H](Cc2c[nH]c3ccccc23)C(=O)O)cc1,5,77*,1,2964,9,-1,2,0
CCCCOC(=O)CCCCCN1C(=O)S/C(=C/c2ccc(OC)cc2)C1=S,.,.,12,.,.,.,.,.
Clc1ccc(CN2CCN(c3ncnc4scc(-c5cccs5)c34)CC2)cc1,-2,-10,4,?,15,.,.,.
Cc1nc(N2CCOCC2)nc(C)c1NC(=O)Nc1ccc(F)c(Cl)c1,.,.,-13,.,.,.,.,.
CC(C)CCN1C(=O)CCc2cc(NC(=O)c3cccc(Br)c3)ccc21,.,.,-1,.,.,.,.,.
CCc1ccc(C(=O)CN2C(=O)NC3(CCCCCC3)C2=O)cc1,12,43*,-6,5069,11,0,-1,-2
CNC(=S)N1N=C(c2cccs2)CC1c1ccc(F)cc1 (stereo unspecified),0,50*,-19,3676,6,1,-3,-2
COC(=O)c1ccc(NS(=O)(=O)c2cccc(S(C)(=O)=O)c2)cc1,.,.,0,.,.,.,.,.
Cc1cc(C)c(NC(=O)C2CCCO2)c(C)c1NC(=O)C1CCCO1 (stereo unspecified),-2,38*,-8,2848,-7,0,-4,-6
COC(=O)c1ccc(CNC(=O)CCc2c[nH]c3ccccc23)cc1,4,81*,5,3982,10,0,6,1
COC(=O)c1c(N)nc(C)n1-c1ccc(OC)cc1,1,4,3,3166,-4,.,.,.
O=C(Nc1ccc(O)cc1C(=O)O)c1ccc2c(c1)C(=O)N(Cc1ccco1)C2=O,5,35*,-12,6881,0,0,-3,1
CCNc1ccc(S(=O)(=O)N(C)C)cc1NCC(=O)Nc1ccccc1Br,8,41*,5,4121,-7,1,-5,1
CC(C)N1CCNC(=O)C1CC(=O)O (stereo unspecified),.,.,-5,.,.,.,.,.
